Compounds with a hit are over-represented: about 21% of the library has one in this group of screens.
Pf growth 96h = P. falciparum growth inhibition at 96 hours; P. falciparum luciferase reporter growth, 96 h; Potency, µM (series often up to 28.7 µM), hits mostly inhibitors; 6.9% of 320,000 active; AID 504834
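P. falciparum expressing integrated firefly luciferase grown in erythrocytes (2% hematocrit, 0.05% parasitemia final) with compounds for 96 hours at 37 C, 5% CO2. Growth inhibition read as loss of luminescence after adding luciferase detection reagent.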
Pf growth 48h = P. falciparum growth inhibition at 48 hours (one generation) | Potency, µM (doses to about 28.7 µM), most hits filed as inhibitors | P. falciparum luciferase growth in erythrocytes, 48 h | AID 504832 | 5.9% of 310,000 active
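In quantitative HTS format, infected erythrocytes bearing luciferase-reporter parasites were treated for a single generation at 37 C. Luminescence after adding detection reagent served as the growth measure.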
Shiga inhibitor = blocks Shiga toxin action in Vero cells; 9.2% of 290,000 active; inhibition, % at 38.7 µM; Vero cells, Shiga toxin protein synthesis inhibition reporter; in the data active means inhibition mostly above about 28%, no sharp cut-off; inactive means mostly below about 43%
Cycloheximide cs = affects cycloheximide protein synthesis inhibition readout, counter-screen. max response, %. cell reporter, cycloheximide protein synthesis inhibition counterscreen. 12% of 300,000 active; in the data active means max response mostly above about 13%, no sharp cut-off; inactive means mostly below about 14%; further: read at 38.3 µM for the half of the compounds with a filed dose
Of the large screens only hits and unclear results are named; the others gave an inactive call. Unless noted, the call rests on the fitted dose curve; in most records, active means well fitted inhibition curve with a large enough effect; inconclusive means small, poorly fitted or top-dose-only effect, or another doubt; inactive means no such curve, though single readings can be large or run the other way.

Cc1cccc(OCCCC(=O)Nc2ccc(S(=O)(=O)Nc3ncccn3)cc2)c1C	Pf growth 96h 2.1µM
O=C1Nc2ccccc2CCC1Sc1nnc(-c2ccc(Cl)cc2)s1 (stereo unspecified)	Pf growth 96h inconclusive, Pf growth 48h 13µM
CC(OC(=O)Cc1c[nH]c2ccccc12)C(=O)NC1(C#N)CCCCC1 (stereo unspecified)	none
O=c1/c(=C/c2ccc(O)cc2)sc2n1CCCN=2	Shiga inhibitor 104
Fc1ccc(N=Cc2ccc[nH]2)cc1	none
Cc1ccsc1C1C(C#N)=C(N)N(N(C)C)C2=C1C(=O)CC(C)(C)C2 (stereo unspecified)	Pf growth 96h inconclusive, Pf growth 48h inconclusive
CC(C)(C)C(=O)Nc1nc2c(s1)CN(Cc1ccccc1)CC2	Pf growth 96h inconclusive, Pf growth 48h inconclusive, Shiga inhibitor 67.2, Cycloheximide cs 44.1
O=C1CC(c2ccco2)Sc2nc3ccccc3n21 (stereo unspecified)	Shiga inhibitor 82, Cycloheximide cs 36
CC(C)c1onc(C(=O)NCc2ccccc2)c1[N+](=O)[O-]	Pf growth 48h inconclusive, Shiga inhibitor 41, Cycloheximide cs 23
CC1CCCC(C)N1CC(O)COC1CCC(C(C)(C)C)CC1 (stereo unspecified)	Pf growth 48h 10µM
Cc1cnc(C(=O)OC(C)C(=O)Nc2ccccc2-c2ccccc2)cn1 (stereo unspecified)	none (no result: Shiga inhibitor, Cycloheximide cs)
COc1ccc(NC(=O)C2CC(c3c(F)cccc3Cl)=NO2)cc1 (stereo unspecified)	Cycloheximide cs 18 (no result: Shiga inhibitor)
CCOC(=O)NC(=O)CSc1ccc(S(=O)(=O)N(C)C2CCCCC2)cn1	Pf growth 96h 13µM, Pf growth 48h 6.6µM (no result: Shiga inhibitor, Cycloheximide cs)
CN(CC(=O)NCCc1ccc(S(N)(=O)=O)cc1)CC(=O)Nc1cccc(F)c1	none (no result: Shiga inhibitor, Cycloheximide cs)
COc1ccc(N(CC(=O)NCCc2ccc(OC)c(OC)c2)S(=O)(=O)c2ccc(OC)c(OC)c2)cc1	none
N#C/C(=C(/O)CN1CCOCC1)c1nc(-c2ccccc2)cs1	Pf growth 96h inconclusive (no result: Pf growth 48h)
COc1ccc(C(=O)C(Cc2ccccc2)N(C)C)cc1 (stereo unspecified)	Pf growth 96h 1.3µM, Pf growth 48h inconclusive, Shiga inhibitor 42, Cycloheximide cs 31
Cc1nc2c([nH]1)c(=O)n(C)c(=O)n2Cc1ccco1	Pf growth 96h 5.36µM (no result: Shiga inhibitor, Cycloheximide cs)
O=C(COC(=O)c1ccc(S(=O)(=O)N2CCCC2)cc1)NCc1cccs1	none
Cc1cc(C(=O)CSc2nnc(CCC(N)=O)n2C)c(C)n1C1CC1	none (no result: Shiga inhibitor, Cycloheximide cs)
COc1ccc(N2CCN(S(=O)(=O)c3c(C(=O)N4CCOCC4)c(C)n(C)c3C)CC2)cc1	none
CCCn1c(N)c(C(=O)CSc2nnnn2-c2ccc(O)cc2)c(=O)n(C)c1=O	Pf growth 96h inconclusive (no result: Pf growth 48h)
CCC(=O)C1CCCN(C(=O)c2ccc3nc(-c4cccc(OC)c4)oc3c2)C1 (stereo unspecified)	Pf growth 96h inconclusive, Shiga inhibitor 69, Cycloheximide cs 45
CCCc1cc(=O)oc2cc(OCC(=O)NC3CC(C)(C)NC(C)(C)C3)ccc12	none
CC(=O)Nc1ccc(NC(=O)CSc2n[nH]c(-c3cccs3)n2)cc1	none (no result: Shiga inhibitor, Cycloheximide cs)
CC1=NN(c2ccccc2)C(=O)/C1=C/c1cn(C)c2ccccc12	Pf growth 96h 7.4µM, Pf growth 48h inconclusive
CCCCN(C)C/C(O)=C(\C#N)c1nc(-c2ccccc2)cs1	Shiga inhibitor 33.1 (no result: Pf growth 48h)
CCC(C)[C@H](NC(=O)Nc1ccc(C)cc1C)C(=O)O (stereo partly specified)	none
COCCn1c(C)cc(C(=O)COc2nc3ccccc3nc2C)c1C	Pf growth 96h inconclusive
Cc1ccc(-c2nnc3c4ccccc4c(C)nn23)cc1S(=O)(=O)N1CCN(CCO)CC1	Pf growth 96h inconclusive, Pf growth 48h 0.41µM
CCCSc1nnc(NC(=O)Nc2ccccc2)s1	Cycloheximide cs 19
N#CCC(=O)Nc1ccc(C(=O)OCC(=O)c2ccc3c(c2)OCO3)cc1	Pf growth 96h inconclusive (no result: Shiga inhibitor, Cycloheximide cs)
COc1cccc(C2=NOC(C(=O)NCc3ccco3)C2)c1 (stereo unspecified)	Pf growth 96h inconclusive
COc1ccc(C2=NN(S(C)(=O)=O)C(c3cccs3)C2)cc1OC (stereo unspecified)	Pf growth 96h inconclusive, Shiga inhibitor 66, Cycloheximide cs 44
CCCn1c(N2CCN(CC(=O)c3c(C)n(C)c4ccc(OC)cc34)CC2)nc2c1c(=O)[nH]c(=O)n2C	Pf growth 96h 2.08µM, Pf growth 48h inconclusive
Cc1cc(C)c(NC(=O)CSc2nccn2C)c(C)c1	Pf growth 96h 0.0738µM
CCCS(=O)(=O)N1CCCC(C(=O)Oc2ccc(C)c(C)c2)C1 (stereo unspecified)	none
COc1cc2cc(CN(CCN3CCCC3)C(=O)Nc3ccc(F)cc3)c(=O)[nH]c2cc1OC	Pf growth 48h 9.28µM
O=C(C1CCN(S(=O)(=O)c2ccccc2)CC1)N1CCC1	none (no result: Shiga inhibitor, Cycloheximide cs)
O=C(Nc1ccc(F)cc1)c1cc(-c2ccccc2)no1	none
COCCn1c(C)cc(C(=O)CSc2ccc(NC(C)=O)cc2)c1C	Shiga inhibitor 105, Cycloheximide cs 47
O=C(NCCc1ccccc1)c1ccc2c(c1)OCCO2	none
CC(CN1CCOCC1)OC(=O)c1ccccc1Br (stereo unspecified)	Cycloheximide cs 25 (no result: Pf growth 96h)
COC(=O)c1sc2nc(C)cc(C)c2c1N	none
O=C1[C@H]2[C@@H](c3ccc(F)cc3)N3C(=O)N(c4ccc(Br)cc4)C(=O)[C@@]3(Cc3ccccc3)[C@H]2C(=O)N1C1CCCCC1	Pf growth 96h 3.7µM, Pf growth 48h 3.3µM
CCCCOC(=O)Nc1ccc2c(C)cc(=O)oc2c1	Shiga inhibitor 59, Cycloheximide cs 52
COc1ccc(OCc2cc(C(=O)N(C)CCC3CCOCC3)no2)c(Cl)c1	Pf growth 96h inconclusive, Shiga inhibitor 60, Cycloheximide cs 32
COc1ccc(CC(=O)NCCC(C)C)cc1S(=O)(=O)N1CCOCC1	none
CN1CCN(/C(=N\O)c2nonc2N)CC1	Pf growth 96h 15µM
COc1cccc(-c2onc3ccc(C(C)=O)cc23)c1	Cycloheximide cs 15
COc1ccc(OC)c(C(=O)COC(=O)COc2ccccc2F)c1	none (no result: Shiga inhibitor, Cycloheximide cs)
C#CCN(CC=C)C(=O)CCc1nnc(COc2ccccc2)o1	Shiga inhibitor 59, Cycloheximide cs 42
O=C(N/N=C/c1ccccn1)c1ccc(Cl)cc1	Pf growth 48h 15µM, Shiga inhibitor 102, Cycloheximide cs 46
Cc1nn(C)cc1CNC(=O)/C=C/c1cnn(C)c1	none
CCOC(=O)C1CCCN(CC(=O)Nc2cccc(C(C)=O)c2)C1 (stereo unspecified)	none
O=C(Oc1ccc(NC2=C(Cl)C(=O)c3ccccc3C2=O)cc1)c1ccc([N+](=O)[O-])cc1	Cycloheximide cs 18
Cc1cc2c3c(c1)C1(C(=O)N3C(C)(C)CC2C)C(C#N)=C(N)Oc2cc(O)ccc21 (stereo unspecified)	Pf growth 48h 12µM (no result: Pf growth 96h)

From PubChem BioAssay
